Assay outcomes: PubChem BioAssay, National Center for Advancing Translational Sciences (NCATS)
A selection: hits, their analogues and other compounds. The true share with any hit is near 9.5%.
Pf growth 48h = P. falciparum growth inhibition at 48 hours (one generation) | P. falciparum luciferase growth in erythrocytes, 48 h | Potency, µM (series often up to 28.7 µM), inactives show top-dose activity change, negative = inhibition, usual class: inhibitors | 310,000 compounds, 5.9% hits | AID 504832; note: % is set by controls: 0 for no effect and ±100 for the full control effect
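Luminescence readout; reporter = integrated firefly luciferase in P. falciparum. RBC culture at 2% hematocrit, 0.1% parasitemia final, 37 C/5% CO2; decreased signal taken as growth inhibition.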
Pf growth 96h = P. falciparum growth inhibition at 96 hours. P. falciparum luciferase reporter growth, 96 h. Potency, µM (top dose mostly 28.7 µM), for the others: at the highest dose activity change, negative = inhibition, most hits filed as inhibitors. 320,000 compounds, 6.9% hits. AID 504834; note: % is set by controls: 0 for no effect and ±100 for the full control effect
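96 h incubation, 37 C, 5% CO2, of luciferase-reporter P. falciparum-infected RBCs (2% hematocrit, 0.05% parasitemia final) with test compounds; endpoint luminescence.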
NS1 inh = blocks influenza NS1 protein function; Potency, µM (highest dose often 46.1 µM), for the others: top-dose activity, positive = more growth; 270,000 compounds, 0.4% hits; AID 2326; calls by dose curve; note: actives are rising curves; nearly all actives have a fitted effect of over 50% in size
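A cell-based growth assay was used: compounds that relieve NS1-induced slow growth of budding yeast raise OD600. Assay medium was yeast nitrogen base with ammonium sulphate and -URA supplement, pH 6.0, with 2% galactose.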
SARS PLpro yeast = SARS-CoV PLP inhibition in yeast; S. cerevisiae expressing SARS-CoV PLpro, growth rescue; Potency, µM (titrated, usually from 32.9 µM), for inactives: top-dose activity, positive = growth rescue, usual class: activators; 330,000 compounds, 0.19% hits; AID 485353; calls by dose curve; note: 0% is about no effect; nearly all actives have a fitted effect of over 55% in size
RE007 growth inh = less growth of the S. pombe RE007 Vpr strain | S. pombe RE007 Vpr strain, BacTiter-Glo ATP luminescence, 24 h | Potency, µM (highest dose often 92.2 µM), without a hit: at the highest dose activity change, negative = less growth, usual class: inhibitors | 360,000 compounds, 0.21% hits; active = well fitted falling curve with a large enough effect; inconclusive = small, poorly fitted or top-dose-only effect; inactive = no such curve, though single readings can be large or run the other way; note: % is set by controls: 0 for no effect and ±100 for the full control effect; nearly all actives have a fitted effect of over 50% in size
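Fission yeast RE007 carrying one integrated HIV-1 vpr copy, seeded at OD 0.01 in PMG+AL medium with 23 nL pinned compound. Grown 24 h at 30 degrees; viability read by BacTiter-Glo luminescence after 5 min.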
* = called active by the depositor; ? = inconclusive; / = no result shown; [ ] = another dose, or the depositor's remark. Unless noted, calls come from the whole dose curve; as a rule, active = well fitted inhibition curve with a large enough effect; inconclusive = small, poorly fitted or top-dose-only effect, or another doubt; inactive = no such curve, though single readings can be large or run the other way. Potency is the fitted concentration of half-maximal effect.

SMILES	Pf growth 48h	Pf growth 96h	NS1 inh	SARS PLpro yeast	RE007 growth inh
Cc1cc(C(=O)CSc2cccc[n+]2[O-])c(C)n1-c1ccccc1	359%	-55%	-50%	-1%	-14%
COc1ccc(Nc2nc(N3CCN(S(C)(=O)=O)CC3)nc3ccccc23)c(OC)c1	?	-16%	2%	-2%	1%
COc1ccc(OC)c(N)c1	9.3µM*	17µM*	11%	8%	-24%
O=c1[nH]c2cc3c(cc2cc1CN(Cc1ccccc1)Cc1nnnn1Cc1ccco1)OCCO3	?	/	-15%	10%	-21%
Cc1ccc(C)c(NC(=O)Cn2cnc3c(oc4ccccc43)c2=O)c1	10µM*	?	/	1%	-26%
O=C(NC1CCCCC1)C(c1ccccc1)N(C(=O)c1csnn1)C1CCCC1 (stereo not drawn)	-17%	2%	2%	10%	2%
C[C@@H](c1ccccc1)N1C[C@H](COCc2ccccc2)Oc2cc(N3CC[C@@H](O)C3)ccc2S1(=O)=O	/	/	/	/	-4%
Cc1cc(C(=O)NNC(=S)NC(=O)/C=C/c2ccccc2Cl)n[nH]1	/	6%	17%	10µM*	1%
CCCN(C(=O)C1CCN(S(=O)(=O)c2ccc(OC)c(OC)c2)CC1)C1CCS(=O)(=O)C1 (stereo not drawn)	?	-3%	/	1%	-3%
Brc1ccc(-c2csc(NNC3=NCCCCC3)n2)cc1	10µM*	?	?	-20%	32%
COc1ccc(Cc2nnc(N/N=C/c3ccc(O)cc3)[nH]c2=O)cc1OC	9.3µM*	13µM*	-32%	?	5%
COc1ccc2[nH]c3c(c2c1)CCN1C(=O)C(CC(=O)NCc2ccco2)C[C@H](C(=O)N2CCOCC2)[C@@]31CCC1CCCC1 (stereo partly drawn)	/	/	/	-2%	10%
COC(=O)C1=C(C(=O)OC)SC2(S1)C(C(=O)OC)=C(C(=O)OC)SC1=C2c2cc(C)cc(C)c2NC1(C)C	5.9µM*	?	9%	/	4%
CC(=O)Nc1ccc(S(=O)(=O)NC2=C(N3CCN(C)CC3)C(=O)c3ccccc3C2=O)cc1	?	?	7%	-1%	-5%
BrC(=C\c1ccccc1)/C=N/n1cnnc1	10µM*	26%	-1%	-8%	-6%
Cc1ccc(CN2CCN(C3CCC3)CC2CCO)cc1 (stereo not drawn)	4%	?	2%	-4%	2%
CCCNNC(=O)C(O)(c1ccccc1)c1ccccc1	-1%	10µM*	4%	23%	2%
CCOC(=O)c1c(S(=O)(=O)Nc2ccc(F)cc2C)c(C)n(C)c1C	-3%	15µM*	-5%	-5%	-1%
COc1ccccc1Nc1nnc(Cc2ccccc2)c(=O)[nH]1	22%	12µM*	/	0%	3%
O=C(CSc1ncnc2c1oc1ccccc12)Nc1nc2ccccc2s1	?	1%	0%	-2%	-4%
COc1cc(NC(=O)Cc2nn(C)c(=O)c3ccccc23)cc(OC)c1OC	13µM*	10µM*	-8%	10%	15%
Cn1c(=S)c2[nH]c(SCC3CCCO3)nc2n(C)c1=O (stereo not drawn)	/	/	/	/	1%
CC(C)c1cccc(C2=CC(=O)C[C@H](c3ccc(F)cc3)C2)c1	1.7µM*	2.3µM*	/	0%	-10%
CCC(C)NC(=O)c1cn(C)c(=O)c2cc(OC)c(OC)cc12 (stereo not drawn)	0%	9.3µM*	-10%	1%	11%
CC1(C)CC(O)C(C(O)c2cccc([N+](=O)[O-])c2)C(C)(C)N1 (stereo not drawn)	-2%	-20%	12%	7%	-4%
SMILES	Pf growth 48h	Pf growth 96h	NS1 inh	SARS PLpro yeast	RE007 growth inh
CC1NS(=O)(=O)c2cc([N+](=O)[O-])ccc21 (stereo not drawn)	/	/	/	/	3%
CN(C)c1ccc2c(=O)cc[nH]c2c1	/	/	/	/	-12%[18.4 µM]
COCc1c(C(=O)OCC(=O)N2c3ccccc3CC2C)oc2ccccc12 (stereo not drawn)	10%	34%	-33%	2%	4%
CCC(c1nnnn1C1CCCC1)N1CCN(c2cccc(OC)c2)CC1 (stereo not drawn)	12µM*	27%	0%	0%	-6%
CCN(CC)CCOCCOC(=O)C(CC)(CC)c1ccccc1 (tested in a mixture with another compound)	19µM*	6.7µM*	/	/	/
CCOC(=O)N1CCc2c(sc3c2c(=O)n(Cc2ccccc2)c(=O)n3CC(=O)NCC2CCCO2)C1 (stereo not drawn)	5.9µM*	?	13%	-2%	8%
CN(C)CCNc1ccc2ncn3c4ccc(O)cc4c(=O)c1c23	/	/	/	/	-3%
O=C1N(Cc2cccnc2)C[C@@H]2C[C@@H](c3ccc(C(F)(F)F)cc3)N3CCC[C@@]123	?	?	8%	0%	-10%
CC(=O)c1ccc(-c2ccc([C@H]3[C@@H]4C=CCC[C@@]4(C)C(=O)N3Cc3ccccc3)c(F)c2)cc1	12µM*	?	8%	0%	5%
Cc1ccc(/C(=N\O)c2oc3c(C)c4oc(=O)cc(C)c4cc3c2C)cc1	?	9.3µM*	3%	-20%	-1%
N#CCC(=O)Nc1ccc(C(=O)OCC(=O)c2ccc3c(c2)NC(=O)CO3)cc1	13µM*	?	/	-6%	4%
O=C(Cc1cc(=O)[nH][nH]1)N/N=C/c1c(F)cccc1Cl	-2%	?	/	7%	9%
CCCCNC(=S)N/N=C/c1ccc(C#N)cc1	-28%	9.3µM*	/	2%	-10%
N#CCc1c(C#N)c(N)nc(N2CCN(S(=O)(=O)c3ccccc3F)CC2)c1C#N	?	?	?	?	-12%
COC(=O)c1ccc(COC(=O)c2ccc(SC)cc2OC)cc1	49%	?	-11%	19%	-14%
CCOC(=O)[C@]12Cc3ccc(C)cc3[C@H]1N(C1CCCCC1)C(=O)c1cc(OC)ccc12	/	/	/	/	16µM*
NC(=O)[C@@H]1CCNc2c(I)cc([N+](=O)[O-])cc2C(=O)N[C@@H](CO)C(=O)N[C@@H](Cc2ccc(O)cc2)C(=O)N1	10%	-26%	11µM*	2%	/
O=C(c1ccccc1)c1ccc(N2CCN(C(=O)c3ccc(F)cc3F)CC2)c(F)c1	/	/	/	/	6%
CCN(CC)CCN1C(=O)c2oc3ccccc3c(=O)c2C1c1ccccc1 (stereo not drawn)	?	?	6%	3%	-2%
